Assay in all cases: NCI-60 one-dose screen, 48 h (100 = growth as untreated, 0 = no growth, -100 = all killed)
Assay [1] deals with HT29 colon. The conditions noted are these: 10 µM unless noted.
Assay [2] concerns SNB-75 CNS. The conditions noted are these: 10 µM unless noted.
For assay [3], the system named is SNB-19 CNS. The conditions noted are these: 10 µM unless noted.
Assay [4] has as its system U251 CNS. The conditions noted are these: 10 µM unless noted.
Assay [5] has as its system PC-3 prostate. The conditions noted are these: 10 µM unless noted.
The subject of assay [6] is SK-MEL-5 melanoma. The conditions noted are these: 10 µM unless noted.
Assay [7] deals with UACC-62 melanoma. The conditions noted are these: 10 µM unless noted.
Assay [8] has as its system LOX IMVI melanoma. The conditions noted are these: 10 µM unless noted.
Assay [9] relates to SK-MEL-28 melanoma. The conditions noted are these: 10 µM.
Assay [10] relates to SK-MEL-2 melanoma. The conditions noted are these: 10 µM unless noted.
Assay [11] has as its system EKVX NSCLC. The conditions noted are these: 10 µM unless noted.
Assay [12] has as its system SN12C renal. The conditions noted are these: 10 µM unless noted.
Assay [13] deals with UO-31 renal. The conditions noted are these: 10 µM unless noted.
Assay [14] concerns TK-10 renal. The conditions noted are these: 10 µM unless noted.
For assay [15], the system named is ACHN renal. The conditions noted are these: 10 µM unless noted.
Assay [16] concerns CAKI-1 renal. The conditions noted are these: 10 µM unless noted.
Assay [17] has as its system A498 renal. The conditions noted are these: 10 µM unless noted.
Assay [18] relates to CCRF-CEM leukemia. The conditions noted are these: 10 µM unless noted.
Assay [19] deals with MOLT-4 leukemia. The conditions noted are these: 10 µM unless noted.
Assay [20] concerns SR leukemia. The conditions noted are these: 10 µM unless noted.

This is part of a sample that, as a whole, favours compounds with a hit. Of some 83,000 tested, about 20% had one in any assay.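 Negative percent growth values reflect cell death: -40 means 40% of the cells present at the start died, and -100 means all died.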 A number with no mark means an inactive call. Calls of active or inactive are those of the source. How the source made its calls: active means growth percent below 10; inactive means the rest.

With `COc1ccc(C2Nc3ncnc(N)c3N=C3c4ccccc4C(=O)C32)cc1` (centres undefined), the growth was 98.2% in assay [1]; 71.5% in assay [2]; 82.2% in assay [3]; 90.9% in assay [4]; 78% in assay [5]; 95.6% in assay [6]. The growth was 117% in assay [7]; 92.8% in assay [8]; 113% in assay [9]; 88.5% in assay [10]; 94.5% in assay [11]; 140% in [12]. For the same compound, the growth in [13] is 67%; in assay [14], 123%; in assay [15] it was 92.4%; in assay [16] it was 80.1%; in [17], 99.2%; in assay [18], 97.9%. The growth was 57.9% in assay [19] and 9.71% (active) in assay [20].
For the compound `S=C1CCCC(=S)N1`, the growth in assay [1] is 103%; in assay [2], 99%; in assay [3], 103%; in assay [4], 101%; in [5], 103%; in assay [6], 107%. Besides, the growth in [7] is 96%; in assay [8], 96.8%; in assay [9] it was 106%; in [10], 102%; in [11] it was 106%; in assay [12], 99.3%. Moreover, the growth was 87.8% in assay [13]; 114% in assay [14]; 105% in assay [15]; 93% in assay [16]; 91.3% in assay [17]; 105% in assay [18]. Further, the growth in assay [19] is 107%.
For the compound `COC(=O)c1ccc(NC(=O)CSc2nc3ccccc3c(=O)n2-c2ccccc2)cc1`, the growth in assay [1] is 108%; in assay [2], 92.1%; in [3] it was 99.3%; in assay [4], 102%; in [5], 103%; in assay [6], 94%. In addition, the growth was 96.3% in assay [7]; 98.4% in assay [8]; 113% in assay [9]; 105% in assay [10]; 117% in [11]; 104% in [12]. The growth in assay [13] was 86.4%; in [14], 103%; in assay [15] it was 103%; in [16] it was 91.5%; in assay [17], 96.7%; in assay [18] it was 92.8%. The growth in assay [19] is 88%; in assay [20], 88.9%.
As for `O=C(Nc1ccc(Br)cc1F)c1cc(I)ccc1O`, the growth was 92.4% in [1]; -9.93% (active) in assay [2]; 13.3% in assay [3]; 3.12% (active) in assay [4]; 7.07% (active) in assay [5]; -68.4% (active) in assay [6]. Also, the growth was 3.48% (active) in assay [7]; 13.7% in assay [8]; 19.1% in assay [9]; -26.7% (active) in [10]; 43.8% in assay [11]; 5.88% (active) in assay [12]. The growth in assay [13] was 2.04% (active); in [14] it was 12.9%; in assay [15], 6.1% (active); in assay [16], -16.8% (active); in [17] it was -40.9% (active); in assay [18] it was 11.9%. The growth in assay [19] is 6.68% (active).
For `O=C(c1ccccc1)N(C(=S)NCCc1ccc(Cl)cc1)c1ccc(Cl)cc1`, the growth was 37.6% in [1]; 74.8% in assay [2]; 59.3% in assay [3]; 47.8% in assay [4]; 66.2% in assay [5]; 67.2% in assay [6]. In addition, the growth in [7] was 76.8%; in [8], -16.6% (active); in assay [9], 42.8%; in assay [10], 40.7%; in assay [11], 83.5%; in assay [12] it was 66.1%. Moreover, the growth in assay [13] is 59.1%; in [14], 44.3%; in assay [15] it was 64.5%; in [16], 42.1%; in [17], 91.4%; in [18], 80.7%. Besides, the growth in assay [19] was -10.7% (active).
For `O=C(c1ccccc1)N(CCc1ccc(Cl)cc1)C(=S)N(C(=O)c1ccccc1)c1ccccc1`, the growth in assay [1] was 104%; in [2] it was 104%; in assay [3], 109%; in assay [4], 97%; in assay [5], 85.7%; in [6] it was 95.9%. Also, the growth was 94.5% in assay [7]; 81.5% in [8]; 119% in assay [9]; 117% in [10]; 102% in [11]; 100% in assay [12]. The growth in assay [13] was 81.7%; in assay [14], 97.4%; in assay [15] it was 110%; in assay [16], 96.9%; in [17], 92.3%; in [18] it was 8.54% (active). For the same compound, the growth in assay [19] was 28.7%.
In the case of `O=C(NN1C(=O)CSC1c1ccc(Cl)cc1)c1[nH]c2ccc(F)cc2c1-c1ccccc1` (centres undefined), the growth in assay [1] is 19.2%; in [2] it was 59.2%; in [3] it was 64.2%; in assay [4], 49.6%; in assay [5] it was 42.7%; in [6], 75%. In addition, the growth was 48.7% in assay [7]; 60.9% in assay [8]; 101% in [9]; 49.3% in assay [10]; 49.3% in assay [11]; 44.1% in assay [12]. Also, the growth in assay [13] was 36.3%; in assay [14] it was 66.9%; in assay [15], 43.8%; in [16], 32.1%; in assay [17] it was 84.3%; in [18], 34.3%. Moreover, in assay [19], the growth was 34.1%.
For the compound `O=C(/C=C/c1ccccc1)c1ccc(Nc2nc(NCCO)nc(Nc3ccc(Cl)cc3)n2)cc1`, the growth in [1] is 30.2%; in [2], 69.2%; in assay [3] it was 79.6%; in assay [4] it was 23%; in assay [5], 77.8%; in assay [6], 80.2%. Moreover, the growth is 78.7% in assay [7]; 30.6% in assay [8]; 88.2% in assay [9]; 95.4% in [10]; 74.2% in assay [11]; 94.1% in [12]. Further, the growth was 66.7% in assay [13]; 98.5% in assay [14]; 74.1% in [15]; 79.2% in [16]; 88.9% in assay [17]; 60.6% in assay [18]. Moreover, the growth in assay [19] is 74.3%.

The values above are taken from PubChem BioAssay (NCI).
